Sampled rows, rich in hits. Any-hit rate of the full collection: about 12%.
Sm TGR block: qHTS Assay for the Inhibitors of Schistosoma Mansoni Peroxiredoxins | Schistosoma mansoni thioredoxin glutathione reductase (TGR), Q962Y6 | purified TGR, DTNB reduction, TNB absorbance 405 nm | Potency, µM (titrated, usually from 114 µM), usual class: inhibitors | 360,000 tested, 3% active | AID 485364, 2010; further: nearly all actives have a fitted effect of over 60% in size
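First, TGR (20 nM dispensed) and NADPH were mixed with compound. Second, a 15 min room-temperature incubation followed. Third, further NADPH and then DTNB were added to start the reaction. Finally, TNB absorbance was monitored kinetically.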
SARS PLpro yeast: qHTS of Yeast-based Assay for SARS-CoV PLP; S. cerevisiae expressing SARS-CoV PLpro, growth rescue; Potency, µM (titrated, usually from 32.9 µM), most hits filed as activators; 330,000 tested, 0.19% active; calls by dose curve; further: nearly all actives have a fitted effect of over 55% in size
Pf growth 96h: Primary qHTS for delayed death inhibitors of the malarial parasite plastid, 96 hour incubation; P. falciparum luciferase reporter growth, 96 h; Potency, µM (highest dose often 28.7 µM), most hits filed as inhibitors; 320,000 tested, 6.9% active; AID 504834, 2011
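Erythrocytes infected with luciferase-expressing P. falciparum were dispensed at 2% hematocrit and 0.05% parasitemia (final), then incubated with compounds 96 hours at 37 C in 5% CO2. Luminescence after detection reagent addition reported growth.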
Pf growth 48h: Primary qHTS for delayed death inhibitors of the malarial parasite plastid, 48 hour incubation | P. falciparum luciferase growth in erythrocytes, 48 h | Potency, µM (top dose mostly 28.7 µM), most hits filed as inhibitors | 310,000 tested, 5.9% active | AID 504832, 2011
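Parasite viability was followed by luminescence of a genomically integrated firefly luciferase. Cultures held 0.1% parasitemia at 2% hematocrit (final), incubated under 5% CO2 at 37 C.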
Hits are given with their value; – = inactive; ? = inconclusive; · = no result shown; [ ] = remark or other dose. Unless noted, the call rests on the fitted dose curve; in most records, active means well fitted curve in the direction sought with a large enough effect; inconclusive means small, poorly fitted or top-dose-only effect, or another doubt; inactive means no such curve, though single readings can be large; an effect the other way counts as inactive or inconclusive.

SMILES | Sm TGR block | SARS PLpro yeast | Pf growth 96h | Pf growth 48h
CN(C)C1=NC[C@H](Cc2ccccc2)N1CC1CCCCCC1 | – | – | ? | 12µM
O=C(Cn1cccc1)N1CCN(C(c2ccccc2)c2ccccc2)CC1 | 40µM | – | – | ?
Cc1cccc(NC(=O)c2ccc([N+](=O)[O-])s2)n1 | – | – | 8.28µM | ?
COc1ccc(S(=O)(=O)n2nc(OC(C)=O)cc2N)cc1 | 25.1µM | – | – | –
N#Cc1ccc(CN2CCN(C(=O)CC(NC(=O)c3ccccc3)c3ccccc3)CC2)cc1 (stereo not drawn) | – | – | – | –
COC(=O)CCN(C(=O)C1CCN(S(=O)(=O)c2c(C)noc2/C=C/c2ccccc2F)CC1)c1ccccc1 | – | · | · | ·
CCOC(=O)c1cccc(NC(=O)CC2C(=O)N(c3ccc(OC)cc3)C(=O)N2C2CCCC2)c1 (stereo not drawn) | – | · | · | ·
COc1cc(CN2CCC(C(=O)NC3CCCC3)CC2)cc(OC)c1O | 8.9µM | – | ? | –
Cc1cccc(-n2c(C)cc(/C=N\NC(=O)c3ccco3)c2C)c1 | – | – | – | 8.3µM
S=c1[nH]c2ncccc2o1 | – | – | 2.1µM | –
Cc1cccc(C(=O)OCC(=O)N2CCCC2=O)c1[N+](=O)[O-] | – | – | – | –
O=C(Nc1ccc(C(=O)N2CCN(c3ccccn3)CC2)cc1)c1ccc(Br)o1 | 44.7µM | – | ? | ?
CCCCCCSc1ccc([C@@H]2[C@H]3C(=O)N(C)C(=O)[C@H]3[C@]3(C(=O)OC)CCCCN23)cc1 | ? | – | 12µM | 13µM
Cc1ccsc1/C=C/C1=Cc2c(sc(NC(=O)CSc3n[nH]c(N)n3)c2C#N)C(C)(C)C1 | ? | – | 8.28µM | ·
Cc1ccc(NC(=O)c2ccccc2N2C(=O)C3C4C=CC(C5CC45)C3C2=O)cc1C (stereo not drawn) | – | – | 9.28µM | ?
CCN(CC)CC(O)c1ccc(C2CCCC2)cc1 (stereo not drawn) | – | – | 13µM | 10µM
O=C(c1ccc(CSc2nc3ccncc3n2Cc2ccccc2F)cc1)N1CCCCC1 | – | · | · | ·
COc1cccc(CNC(=O)CC2C(=O)NCCN2CCCc2ccccc2)c1 (stereo not drawn) | – | – | 9.3µM | ?
COc1cccc(OC)c1Nc1nc(C)nc2c1nnn2Cc1ccccc1Cl | – | – | – | ?
Cc1noc(C)c1C(=O)N(CC(C)C)c1nc2ccccc2s1 | – | – | ? | –
Cc1ccccc1CSc1nc2ccsc2c(=O)n1CCC(C)C | – | · | · | ·
CCOC(=O)Cc1ccc(NC(=O)c2cccc([N+](=O)[O-])c2)cc1 | · | – | – | –
CC(CNC(=O)c1cc2cc(S(=O)(=O)N3CCCCC3)ccc2n1C)c1ccccc1 (stereo not drawn) | – | · | · | ·
Cc1ccccc1C(=O)Nc1ccnn1C1CCN(C(C)Cc2ccccc2F)CC1 (stereo not drawn) | – | – | ? | ?
CCC(=O)N1CCc2cc(S(=O)(=O)NCCC(=O)Nc3cc(C)ccc3OC)ccc21 | – | · | · | ·
SMILES | Sm TGR block | SARS PLpro yeast | Pf growth 96h | Pf growth 48h
CCOc1cc(CNn2cnnc2)cc(Br)c1OCC(=O)NC1CCCCC1 | – | – | 9.28µM | ?
O=C(O)c1ccc(Cn2cnc3scc(-c4ccccc4)c3c2=O)cc1 | – | – | – | –
Cc1ccc(-n2ncc3c(N4CCN(CCO)CC4)ncnc32)cc1Cl | 7.94µM | · | · | ·
CC(=O)N1CCc2c(sc3c2c(=O)n(-c2cccc(Cl)c2)c(=O)n3Cc2ccc(F)cc2Cl)C1 | – | · | · | ·
CCc1ccc(NC(=O)C(CC)Sc2nc3cc4c(cc3c(=O)n2Cc2ccco2)OCO4)cc1 (stereo not drawn) | – | – | 2.62µM | ·
COc1ccc(CC(=O)OCC(=O)NCc2ccco2)cc1OC | 39.8µM | – | – | –
COc1ccc(C(=O)C2CCCN(C(=O)CCc3ccccn3)C2)c(C)c1 (stereo not drawn) | – | – | – | –
Cc1cc(NC(=O)CCCC(=O)Nc2ccc(F)cc2)no1 | – | – | 8.3µM | –

Bioassay records as filed in PubChem BioAssay.
